Compound activity (PubChem)
Rows were chosen to be rich in hits. Some 1.4% of all compounds tested hit in one or more screens of this group.
ASM inhibitor: human S-ASM enzyme inhibition; P17405; Potency, µM (highest dose often 57.5 µM), inactives show at the highest dose activity change, negative = inhibition, actives largely listed as inhibitors; placental ASM, HMU-PC fluorogenic substrate, 60 min; 340,000 compounds, 0.006% hits; also: potency is read from the fitted curve at half-maximal effect
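Fluorogenic HMU-PC substrate (9 uM final) is turned over by placental ASM in 60 min at 37 C after a 10 min compound preincubation. Reaction ended by alkaline stop (pH 10), with fluorescence read at 386/447 nm.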
Mm-Cpn inhibitor: blocks the Methanococcus maripaludis chaperonin Mm-Cpn; purified Mm-Cpn ATPase, ADP Transcreener TR-FRET; Potency, µM (series often up to 76.9 µM), without a hit: top-dose activity, negative = inhibition, actives largely listed as inhibitors; 330,000 compounds, 0.031% hits; AID 504842; also: potency is read from the fitted curve at half-maximal effect; % is scaled to controls: 0 for no effect and ±100 for the full control effect; nearly all actives have a fitted effect of over 80% in size
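25 nM Mm-CPN + cpd, 10 min 37°C; + 10 uM ATP, 30 min 37°C; buffer 30 mM Tris pH 7.4, 100 mM KCl, 5 mM MgCl2, 1 mM DTT; Transcreener ADP HTRF detection 30 min RT.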
hERG WT inh: KCNH2 (human, wildtype) channel inhibition | U2OS, BacMam KCNH2, thallium flux FluxOr; hits give low values | activity change, % at 1.84 µM | 340,000 compounds, 0.37% hits;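 active = maximum activity change below -70%; inconclusive = maximum activity change between -70% and -50%; inactive = maximum activity change above -50%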; also: % is scaled to controls: 0 for no effect and ±100 for the full control effect
Target sequence (Q12809 whole entry, looked up): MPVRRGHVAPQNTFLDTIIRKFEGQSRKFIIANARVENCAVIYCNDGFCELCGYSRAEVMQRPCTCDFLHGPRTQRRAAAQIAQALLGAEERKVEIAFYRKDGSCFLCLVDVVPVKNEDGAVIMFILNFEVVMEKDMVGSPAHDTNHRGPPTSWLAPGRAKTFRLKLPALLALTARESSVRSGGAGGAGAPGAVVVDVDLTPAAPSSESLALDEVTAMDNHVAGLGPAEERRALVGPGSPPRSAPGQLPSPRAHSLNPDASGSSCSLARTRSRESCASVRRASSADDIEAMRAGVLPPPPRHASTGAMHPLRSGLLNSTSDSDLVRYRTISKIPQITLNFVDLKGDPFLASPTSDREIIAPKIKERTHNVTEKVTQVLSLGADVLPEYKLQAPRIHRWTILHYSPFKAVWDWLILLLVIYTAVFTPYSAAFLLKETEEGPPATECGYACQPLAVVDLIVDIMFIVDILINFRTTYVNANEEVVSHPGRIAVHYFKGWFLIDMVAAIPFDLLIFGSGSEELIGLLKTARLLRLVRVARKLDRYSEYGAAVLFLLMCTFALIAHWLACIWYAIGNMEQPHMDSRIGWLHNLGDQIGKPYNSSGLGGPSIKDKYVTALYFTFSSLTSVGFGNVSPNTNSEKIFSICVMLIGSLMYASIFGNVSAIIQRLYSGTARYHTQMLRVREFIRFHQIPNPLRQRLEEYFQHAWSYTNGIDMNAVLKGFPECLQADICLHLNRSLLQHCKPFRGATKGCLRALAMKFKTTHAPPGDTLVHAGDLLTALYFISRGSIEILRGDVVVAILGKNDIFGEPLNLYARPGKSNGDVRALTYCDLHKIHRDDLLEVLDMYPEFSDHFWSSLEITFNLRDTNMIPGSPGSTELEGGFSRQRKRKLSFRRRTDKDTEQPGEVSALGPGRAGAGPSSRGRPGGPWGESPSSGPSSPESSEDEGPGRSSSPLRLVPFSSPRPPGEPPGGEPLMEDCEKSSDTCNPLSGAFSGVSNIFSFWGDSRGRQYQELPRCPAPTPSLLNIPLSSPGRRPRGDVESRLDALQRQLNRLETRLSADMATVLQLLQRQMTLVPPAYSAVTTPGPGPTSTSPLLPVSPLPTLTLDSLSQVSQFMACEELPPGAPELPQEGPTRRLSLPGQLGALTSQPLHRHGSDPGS
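U2OS cells transduced with wild-type KCNH2 virus are loaded with FluxOr dye for 45 min, and thallium flux is measured in kinetic reads before and after stimulation buffer. Rate constants are normalized to DMSO controls.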
p53 reactivation: re-activators of mutant p53. AID 504706. Potency, µM (titrated, usually from 92.2 µM), for inactives: top-dose activity change, positive = activation, hits mostly activators. H1299 p53-A138V BP100-luciferase reporter, luminescence, 24 h. 320,000 compounds, 0.063% hits; also: potency is read from the fitted curve at half-maximal effect; % of control where 0% means no effect; nearly all actives have a fitted effect of over 45% in size
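H1299 (p53-null), stable ts p53-A138V + BP100-Luc; 1000 cells/well, Opti-MEM/10% FBS; cpd 4 pt, 1:5; 24 h, 37 deg C, 5% CO2; detection reagent 10 min RT; luminescence.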
uPA generation: cell surface uPA generation inhibition; 330,000 compounds, 0.31% hits; AID 540303; Potency, µM (titrated, usually from 38.3 µM), for inactives: top-dose activity change, negative = inhibition, most hits filed as inhibitors; cell surface uPA generation assay, qHTS; active = well fitted inhibition curve with a large enough effect; inconclusive = small, poorly fitted or top-dose-only effect; inactive = no such curve, though single readings can be large or run the other way; tested in mouse RAW 264.7 cells; also: potency is read from the fitted curve at half-maximal effect; % is scaled to controls: 0 for no effect and ±100 for the full control effect; nearly all actives have a fitted effect of over 55% in size
KCNH2 3.1 block: KCNH2 3.1 (human) potassium channel inhibition | activity change, % (tested at about 1.8 µM) | 340,000 compounds, 0.95% hits | U2OS KCNH2 3.1, thallium flux FluxOr; hits give low values;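 active = maximum activity change below -70%; inconclusive = maximum activity change from -70% to -50%; inactive = maximum activity change above -50%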;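 also: thallium influx rate constant from kinetic fluorescence after stimulation buffer; % is scaled to controls: 0 for no effect and ±100 for the full control effect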
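Thallium flux via FluxOr fluorescence (Red40 quencher, 45 min loading) in U2OS cells virally expressing the KCNH2 3.1 isoform (1.77 x 10^8 /mL virus, overnight at 37 C). Rate constants from 2-min kinetic reads post-stimulation, normalised to positive and negative controls.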
* marks the source's active call; other numbers are inactive results; i = inactive; ? = inconclusive; . = not tested or not shown; [ ] = another dose, or the depositor's remark. Unless noted, calls follow the shape of the dose curve; as a rule, active = well fitted curve in the direction sought with a large enough effect; inconclusive = small, poorly fitted or top-dose-only effect, or another doubt; inactive = no such curve, though single readings can be large; an effect the other way counts as inactive or inconclusive.

SMILES | ASM inhibitor | Mm-Cpn inhibitor | hERG WT inh | p53 reactivation | uPA generation | KCNH2 3.1 block
O=C(CN1CCCCCC1)NC(c1ccccc1)c1ccccc1 | -0.8% | -22.5% | 16.7 | . | 4.7% | -81.7*
O=[N+]([O-])c1cccc(OCCN2CCC(Cc3ccccc3)CC2)c1 | -2.4% | -0.1% | 4.5 | 6.4% | -2.8% | -70.5*
Cn1nnnc1Sc1ncnc2scc(-c3cccs3)c12 | -6.0% | -7.1% | . | -34.4% | ? | .
CCn1c(N2CCN(C(c3ccccc3)c3ccccc3)CC2)nc2c1c(=O)[nH]c(=O)n2C | 0.3% | . | -26.0 | . | -5.4% | 2.7
OC(CSc1ccccc1)CN1CCN(c2ccc(Cl)cc2)CC1 (stereo not given) | 3.9% | . | -31.6 | . | 25.7% | -86.4*
CCOC(=O)c1c(NC(=S)Nc2ccccc2)sc2c1CC(C)(C)SC2 | 31.4% | 50.1µM* | -5.5 | -6.5% | -2.9% | -14.6
O=C(Nc1ccccc1NC(=O)c1ccco1)c1ccco1 | 0.3% | -0.7% | -1.4 | 5.3% | -1.6% | .
O=C(CCNC(=O)c1ccccc1)OCN1C(=O)c2ccccc2C1=O | -0.6% | 2.5% | -1.4 | -0.5% | -3.9% | -73.2*
Cc1cccc(S(=O)(=O)Nc2nc3ccccc3nc2OC(C)C)c1 | -3.8% | -0.9% | 9.6 | 1.8% | -5.8% | 1.9
Nc1ccccc1-c1nnc(-c2ccccc2N)n1N | 3.1% | 0.7% | 3.3 | 4.0% | -2.0% | -113.6*
COc1ccc(N2CC(C(=O)Nc3nnc(SCC(=O)NCC4CCCO4)s3)CC2=O)cc1 (stereo not given) | -5.0% | . | -127.8* | . | -2.0% | -197.4*
COc1ccc(OC)c(N2C(=O)c3cccnc3C2=O)c1 | 1.8% | -1.6% | -4.2 | -13.4% | -5.0% | -19.4
COc1ccc(-c2nnc(SCC(=O)NC(=O)NCc3ccccc3)o2)cc1 | -0.1% | -0.3% | -8.8 | 4.3% | 2.4% | -117.8*
O=C(NCc1cccnc1)/C(=C\c1ccc(-c2ccc(Cl)c(Cl)c2)o1)S(=O)(=O)c1ccccc1 | 32.3% | -3.8% | 2.9 | -28.8% | 10µM* | 2.3
COc1cc2c(cc1OC)[C@@H]1O[C@](c3ccsc3)(C2)Oc2cc(C)n(-c3ccccc3)c(=O)c21 | . | 1.8%[15.4 µM] | . | . | . | .
NCCCn1c(C(=O)c2cc(Cl)c(N)c(Cl)c2)c2ccc(C(F)(F)F)cc2[n+]1[O-] | -18.7% | -1.8% | 10.4 | -1.9% | -15.1% | -124.7*
O=C(Nc1cccc(O)c1)c1cccc(S(=O)(=O)N2CCCCCC2)c1 | -4.1% | 0.0% | 9.3 | 20.5% | -0.7% | -4.9
O=C(OCc1cn([C@H]2CN(CC3CCCCC3)[C@@H](c3ccccc3)C[C@@H]2O)nn1)c1ccccc1 | . | . | -2.5 | . | . | -2.7
COc1ccccc1CCN1C(=S)NC(C)(C)CC1(C)O (stereo not given) | -0.3% | 1.8% | -0.5 | 5.7% | 12.6% | 2.5
Cc1ccc(S(=O)(=O)NCC(NCc2ccc(F)cc2)c2ccccc2)cc1 (stereo not given) | -1.7% | 1.2% | -6.4 | -4.0% | -0.5% | -34.1
COc1ccc(C)cc1S(=O)(=O)NCc1ccccn1 | . | . | 7.9 | . | . | 18.9
O=C(/C=C/c1ccc(O)c(O)c1)OCCc1ccccc1 | 12.7% | . | -25.9 | . | 0.891µM* | -0.8
O=C(CSc1nncn1-c1ccccc1F)NC1CCCCC1 | -3.6% | 0.6% | -3.2 | ? | -3.1% | -118.0*
O=C(Nc1ccc(Cl)c(Cl)c1)Nc1ccc(N2CCCC2)c(S(=O)(=O)Nc2ccccc2Cl)c1 | -5.5% | -8.7% | -10.9 | 7.4% | -11.9% | 3.7
COc1cc(OC)c2c(-c3ccccc3)cc(=O)oc2c1C(CCN1CCCC1)c1ccc2c(c1)OCO2 (stereo not given) | -4.7% | 0.1% | -81.8* | -6.3% | -14.4% | 17.2
SMILES | ASM inhibitor | Mm-Cpn inhibitor | hERG WT inh | p53 reactivation | uPA generation | KCNH2 3.1 block
Cc1ccc(-n2nnnc2/C=C\Nc2cc(C)on2)cc1 | -4.6% | 0.3% | -8.8 | 7.8% | 2.2% | -6.9
CN(CCO)CC(O)CN(c1ccccc1)c1ccccc1 (stereo not given) | -1.8% | 3.4% | 2.4 | 0.0% | -9.3% | 7.2
O=C(NCCc1ccncc1)Nc1ccccc1 | -0.6% | -0.8% | 3.6 | 1.1% | -1.9% | 5.1
CCC1CCCCN1CCCNC(=O)C1CCN(Cc2nc(-c3ccc(Cl)cc3)oc2C)CC1 (stereo not given) | -6.7% | -0.8% | . | -4.4% | 10µM* | -13.3
COc1ccc2cc(-c3ccccc3)ncc2c1 | -0.3% | -2.1% | 17.7 | ? | ? | -0.7
Cc1cc(C)n(-c2nc(-c3ccc(Cl)c(Cl)c3)cs2)n1 | -1.5% | 0.9% | -124.9* | -4.8% | 4.1% | -45.9
COc1ccc(C(NC(=O)C(C)C)c2c(O)ccc3ccccc23)cc1 (stereo not given) | 61.4% | 0.7% | -9.6 | 2.1% | ? | -18.8
COc1ccc(CNC(=O)C[C@@H]2C[C@H]3c4cc(NC(=O)NC5CCCC5)ccc4O[C@H]3[C@H](CO)O2)cc1 | . | . | -3.8 | . | . | 2.8
CC(=O)N1CCN(c2ccc(NCc3ccco3)cc2)CC1 | 0.5% | -3.5% | . | 22.5% | 4.47µM* | .
NC(=O)C(NN=C(c1ccccc1)c1ccccc1)c1ccccc1 (stereo not given) | . | . | 7.4 | . | . | -4.9
Cc1cccc(-n2cc(-c3ccc([N+](=O)[O-])cc3)[nH]c2=S)c1 | -6.7% | -1.4% | -70.3* | 7.0% | 8.4% | ?
CCOc1ccc(C(=O)C(CCC(CN(C)C)C(=O)c2ccc(OCC)cc2)CN(C)C)cc1 (stereo not given) | -4.0% | -0.8% | -34.7 | -15.8% | 1.12µM* | -10.1
Cn1c(N2CCN(C(=O)Nc3ccc(C(F)(F)F)cc3)CC2)nc2ccccc21 | -1.0% | -1.2% | -82.3* | 0.4% | -5.7% | -74.4*
CC(C)C[C@H]1CN=C(N(C)C)N1CCc1cccc(F)c1 | -0.5% | -0.2% | 9.5 | -0.1% | ? | -107.2*
CCOc1ccc(C(=O)CCC(=O)N(CC)CC(=O)NCc2ccc(Cl)cc2)cc1 | . | -19.7% | -159.9* | 15.1% | -0.5% | -1.6
COCCn1c(SCC(=O)Nc2ccc(F)cc2)nc2c(c1=O)SCC2 | . | . | -8.6 | . | . | -1.3
Cc1ccc([N+](=O)[O-])c(OCCN2CCCCCC2)c1 | -1.3% | -0.6% | 20.3 | -3.8% | -6.2% | 1.7
CCOc1ccc(C(=O)OCC(=O)N(Cc2ccccc2)Cc2ccccc2)cc1OC | -1.6% | -2.7% | 0.1 | -5.1% | -3.7% | -2.1
OC(COc1ccc(Cl)cc1Cl)CN1CCc2ccccc2C1 (stereo not given) | -0.1% | 2.5% | 15.9 | 10.5% | ? | -72.0*
Cc1ccc(C(=O)NC2CCS(=O)(=O)C2)cc1S(=O)(=O)N1CCCCCC1 (stereo not given) | 4.9% | -5.2% | 13.9 | 0.7% | -1.5% | -114.2*
CCOc1ccc(C(=O)Nc2cc(-c3nc4ccccc4[nH]3)ccc2Cl)cc1[N+](=O)[O-] | -4.4% | 0.3% | -27.2 | -16.5% | -10.0% | -70.4*
Cc1c(C(=O)Nc2cccc(Cl)c2)c2ccccn2c1CCc1ccncc1 | i | 0.2% | 0.2 | 20.6% | -5.9% | -74.2*
